# Measured values reported in ChEMBL document CHEMBL3988442, “University of Dundee, Small-Polar-MMV Screening Library” (2021).
# Hit rate of the full screen: of about 66,000 compounds, about 960 (1.5%) showed an effect of 50% or more. This is one part of a sample in which strong results are shown more often than they occur.
# Tested on: Trypanosoma brucei
# Assay: Trypanosoma brucei 72 hour study
# Assay type: functional, organism-based
# Parameters: scale not given: in the data most compounds retested in dose-response had high values
compound,measurement,setting,value
O=C(Nc1cnn(CC(=O)N2CCCCO2)c1)c1ccccn1,Percent Effect,"30 µM, 30.03 µM",-63.86%
O=C(Nc1cnn(CC(=O)N2CCCCO2)c1)c1ccsc1,Percent Effect,"30 µM, 30.03 µM",102%
O=C(Nc1cnn(CC(=O)N2CCCO2)c1)c1ccccc1,Percent Effect,"30 µM, 30.03 µM",-24.18%
Cc1ccc(C(=O)N(C)Cc2cc(Br)cs2)cn1,Percent Effect,"30 µM, 30.03 µM",-13.9%
c1ncn(CC2CCCN(Cc3csc(-c4ccsc4)n3)C2)n1 (configuration not stated),Percent Effect,"30.3 µM, […]",-1.362%
c1ccc(-c2nc(CN3CCCC(Cn4cncn4)C3)cs2)cc1 (configuration not stated),Percent Effect,"30.3 µM, […]",51.63%
Clc1ccc2cccnc2c1CN1CCCC1Cn1cncn1 (configuration not stated),Percent Effect,"30 µM, 30.03 µM",3.447%
Clc1ccc(CN2CCCC(Cn3cncn3)C2)c2ncccc12 (configuration not stated),Percent Effect,"30 µM, 30.03 µM",-24.17%
Clc1ccc2cccnc2c1CN1CCCC(Cn2cncn2)C1 (configuration not stated),Percent Effect,"30 µM, 30.03 µM",98.3%
c1cnc(-c2nc(CN3CCCC(Cn4cncn4)C3)cs2)nc1 (configuration not stated),Percent Effect,"30 µM, 30.03 µM",8.258%
CO[C@@H]1CCN(C(=O)Cc2ccc(F)cc2)[C@@H]1Cc1cccnc1.O=C(O)C(F)(F)F,Percent Effect,"30.3 µM, […]",-10.6%
COCCN1CC[C@H]2CN(Cc3ccc(C)s3)C[C@@H]2C1=O.O=C(O)C(F)(F)F,Percent Effect,"30.3 µM, […]",-7.411%
CO[C@H]1CN(Cc2ccccc2F)C[C@@]12CCCO2,Percent Effect,"30.3 µM, […]",-11.54%
CO[C@H]1CN(Cc2nc3ccccc3n2C)CC[C@@]12CCCO2,Percent Effect,"30.3 µM, […]",5.707%
CO[C@H]1CN(Cc2nc3ccccc3n2C)C[C@@]12CCCO2,Percent Effect,"30.3 µM, […]",99.68%
O=C(O)C(F)(F)F.O=C(O)C(F)(F)F.O=C(c1ccnnc1)N1CCN(Cc2ccncc2)c2ncccc2C1,Percent Effect,"30.3 µM, […]",-2.542%
Cc1nc(Nc2nccs2)cc(C2CCCN2)n1.Cl (configuration not stated),Percent Effect,"30.3 µM, […]",99.83%
Cc1nc(Nc2ncc(C)s2)cc(C2CCCN2S(C)(=O)=O)n1 (configuration not stated),Percent Effect,"30.3 µM, […]",-10.42%
Cc1nc(Nc2nnc(C)s2)cc(C2CCCN2)n1.Cl (configuration not stated),Percent Effect,"30.3 µM, […]",-18.52%
Cc1nc(Nc2ncc(C)s2)cc(C2CCCN2)n1.Cl (configuration not stated),Percent Effect,"30.3 µM, […]",99.89%
Cc1nc(Nc2nccs2)cc(C2CCCN2C2CCOCC2)n1 (configuration not stated),Percent Effect,"30.3 µM, […]",18.07%
Cc1nc(Nc2nncs2)cc(C2CCCN2)n1.Cl (configuration not stated),Percent Effect,"30.3 µM, […]",-19.68%
COc1ccc(NC(=O)CCNc2ncccn2)cn1,Percent Effect,"30 µM, 30.03 µM",-26.87%
CCn1cc(CN2C[C@@H]3CCCN3C[C@@H]2CCSC)cn1.O=C(O)CC(O)(CC(=O)O)C(=O)O,Percent Effect,"30.3 µM, […]",8.457%
O=C(NCC1CCOCC1)[C@@H]1C[C@@H]2[C@@H](CCN2Cc2nccs2)O1.O=C(O)C(F)(F)F,Percent Effect,"30.3 µM, […]",-69.82%
Cc1cc(C[C@@H]2COC[C@H]2NCc2ccc(C(F)(F)F)cc2)on1.O=C(O)CC(O)(CC(=O)O)C(=O)O,Percent Effect,"30.3 µM, […]",8.396%
O=C(Cc1ccccn1)N1C[C@H](OCc2cccnc2)[C@H]2COC[C@H]21.O=C(O)C(F)(F)F.O=C(O)C(F)(F)F,Percent Effect,"30.3 µM, […]",-31.71%
O=C(C1CC1)N1Cc2[nH]nc(COCc3cccnc3)c2C1.O=C(O)C(F)(F)F.O=C(O)C(F)(F)F,Percent Effect,"30.3 µM, […]",-50.32%
COCCN(C)C[C@@H]1CN(c2nc(C)cc(C)n2)C[C@@H]1CO,Percent Effect,"30 µM, 30.03 µM",-45.82%
COCCN(C)C[C@@H]1CN(Cc2ccnc3ccccc23)C[C@@H]1CO,Percent Effect,"30 µM, 30.03 µM",-38.21%
COCCN(C)C[C@@H]1CN(c2cc(C)nc3ccccc23)C[C@@H]1CO,Percent Effect,"30 µM, 30.03 µM",99.51%
COCCNc1cc(-c2cccc(C(=O)O)c2C)c2cc[nH]c2n1,Percent Effect,"30 µM, 30.03 µM",-15.23%
COCC(=O)N1CC[C@H]2C[C@H](C)O[C@@H]2C1,Percent Effect,"30 µM, 30.03 µM",19.11%
COCC(=O)N1CC[C@@H]2O[C@@H](C)C[C@H]2C1,Percent Effect,"30.3 µM, […]",51.97%
COCC(=O)N1CC[C@H]2O[C@@H](C)C[C@H]2C1,Percent Effect,"30.3 µM, […]",-22.84%
O=C(O)C(F)(F)F.c1cnc(NCc2nnn3c2CN(Cc2cccs2)CCC3)nc1,Percent Effect,"30 µM, 30.03 µM",-17.42%
Cc1occc1C(=O)N1CCC2(CCN(C(=O)c3cccnc3)C2)CC1.O=C(O)C(F)(F)F,Percent Effect,"30.3 µM, […]",-37.63%
CC(C)COc1ccccc1C(N)CC(C)C (configuration not stated),Percent Effect,"30 µM, 30.03 µM",-18.48%
CCOc1ccccc1C(N)CC(C)C (configuration not stated),Percent Effect,"30 µM, 30.03 µM",-21.09%
CC(C)C[C@H](N)COc1cccc(F)c1Oc1ccc(Cl)cc1,Percent Effect,"30.3 µM, […]",100.5%
NCc1ccc(Oc2cccc(Cl)c2Cl)cc1,Percent Effect,"30 µM, 30.03 µM",-54.14%
CC(C)C[C@H](N)COc1cccc(F)c1Oc1cccc(Cl)c1,Percent Effect,"30.3 µM, […]",99.87%
COc1ccccc1C(N)CC(C)C (configuration not stated),Percent Effect,"30 µM, 30.03 µM",-12.31%
Cc1ccc(Oc2c(F)cccc2OC[C@@H](N)CC(C)C)cc1,Percent Effect,"30.3 µM, […]",99.61%
CNCc1cc(F)ccc1Oc1ccc(Cl)cc1,Percent Effect,"30.3 µM, […]",-18.58%
CCCOc1ccccc1C(N)CC(C)C (configuration not stated),Percent Effect,"30 µM, 30.03 µM",-40.73%
CC(CNS(N)(=O)=O)Oc1cccc(Cl)c1 (configuration not stated),Percent Effect,"30 µM, 30.03 µM",-29.05%
CC(C)C[C@H](N)COc1cccc(F)c1Oc1ccccc1,Percent Effect,"30.3 µM, […]",100.2%
CC(CNS(C)(=O)=O)Oc1cccc(Cl)c1 (configuration not stated),Percent Effect,"30 µM, 30.03 µM",-19.79%
Cc1ccc(NC2CCN(C(=O)CCc3ccncc3)CC2)nn1,Percent Effect,"30.3 µM, […]",5.448%
same,Percent Effect,"10 mM, 10 mM as filed; unlikely as a test dose",-59.85%
CC(CNCc1ccc2c(c1)n(C)c(=O)n2C)Oc1ccccn1.Cl (configuration not stated),Percent Effect,"30 µM, 30.03 µM",-26.55%
CCn1nc(C)c2ccn(CC(=O)NC3CC3)c(=O)c21,Percent Effect,"30 µM, 30.03 µM",-19.49%
c1ccc(-c2nc(CNCCn3cccn3)cs2)nc1,Percent Effect,"30.3 µM, […]",-32.04%
CCn1ncc(CN2CCCC(n3c(=O)oc4ccccc43)C2)c1C.Cl (configuration not stated),Percent Effect,"30.3 µM, […]",17.06%
CCc1ccc(C(=O)Nc2ccc3c(c2)N(C)CCN(C)C3)o1,Percent Effect,"30 µM, 30.03 µM",-2.445%
CCN1CCOCC2(CCCN(C(=O)c3ccccc3F)C2)C1.O=C(O)C(F)(F)F (configuration not stated),Percent Effect,"30.3 µM, […]",-73.72%
CO[C@H]1CC[C@H]2[C@H]1OCCN2Cc1ccc(F)c(F)c1.O=C(O)C(F)(F)F,Percent Effect,"30.3 µM, […]",-36.53%
CCN1CC2(CC1=O)CN(Cc1cnn(C)c1)CCN(C(=O)N(C)C)C2.O=C(O)C(F)(F)F (configuration not stated),Percent Effect,"30 µM, 30.03 µM",-27.29%
CC(=O)NCC1CCN(C(=O)c2c(C)[nH]c3ccc(Cl)cc23)CC1,Percent Effect,"30.3 µM, […]",4.898%
C[C@@H](CO)Nc1nccc(-c2cnc3sc(Cl)cn3c2=O)n1,Percent Effect,"30.3 µM, […]",8.201%
CCc1nc(C)c(C(=O)NCC2COc3cc(OC)ccc3C2)o1 (configuration not stated),Percent Effect,"30 µM, 30.03 µM",22.43%
